# Out of some 310,000 compounds screened, about 14,000 (4.5%) showed an effect of 50% or more. Effects have a minus sign here. Many of the other results were omitted from the sample, so strong results are more common in it than they were.
# Target: human ether-à-go-go-related gene (hERG) potassium channel (human, UniProt Q12809)
# Assay: primary screen, population patch clamp on CHO cells stably expressing hERG; higher = less effect of the substance
# 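Also: peak tail current of the secondary pulse compared with the same well before compound.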
# human ether-à-go-go-related gene (hERG) potassium channel, sequence (Q12809 whole entry, looked up): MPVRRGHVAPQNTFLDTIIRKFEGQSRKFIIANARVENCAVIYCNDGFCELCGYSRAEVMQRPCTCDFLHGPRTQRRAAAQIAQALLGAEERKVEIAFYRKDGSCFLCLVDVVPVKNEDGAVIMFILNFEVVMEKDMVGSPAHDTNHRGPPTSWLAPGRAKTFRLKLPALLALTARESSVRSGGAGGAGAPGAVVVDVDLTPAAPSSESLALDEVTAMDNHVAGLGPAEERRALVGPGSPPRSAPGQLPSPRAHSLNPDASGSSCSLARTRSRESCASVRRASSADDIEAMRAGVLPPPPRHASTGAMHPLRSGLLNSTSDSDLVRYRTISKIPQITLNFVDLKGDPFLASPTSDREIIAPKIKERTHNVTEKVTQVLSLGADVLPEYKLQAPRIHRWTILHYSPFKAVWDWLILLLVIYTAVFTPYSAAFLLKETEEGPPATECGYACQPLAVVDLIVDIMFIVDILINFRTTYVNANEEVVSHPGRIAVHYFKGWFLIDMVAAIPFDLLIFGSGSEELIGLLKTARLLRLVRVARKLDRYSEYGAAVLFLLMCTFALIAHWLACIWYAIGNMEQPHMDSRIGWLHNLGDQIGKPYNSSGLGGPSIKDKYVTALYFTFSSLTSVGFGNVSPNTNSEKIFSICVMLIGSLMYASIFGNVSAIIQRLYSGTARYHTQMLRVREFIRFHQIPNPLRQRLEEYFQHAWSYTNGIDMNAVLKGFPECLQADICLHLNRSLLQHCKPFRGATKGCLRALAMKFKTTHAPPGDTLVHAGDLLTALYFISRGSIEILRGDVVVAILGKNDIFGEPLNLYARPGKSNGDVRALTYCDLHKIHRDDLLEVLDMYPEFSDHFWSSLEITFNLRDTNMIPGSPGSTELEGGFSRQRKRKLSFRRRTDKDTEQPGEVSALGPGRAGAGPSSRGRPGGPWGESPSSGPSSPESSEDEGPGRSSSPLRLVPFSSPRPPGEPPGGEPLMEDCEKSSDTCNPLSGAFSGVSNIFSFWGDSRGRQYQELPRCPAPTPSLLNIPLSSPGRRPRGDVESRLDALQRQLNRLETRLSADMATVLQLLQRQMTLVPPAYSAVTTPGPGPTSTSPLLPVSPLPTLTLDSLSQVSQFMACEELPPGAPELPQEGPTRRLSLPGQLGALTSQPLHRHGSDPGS
row,Compound,"hERG current change (%, negative = inhibition) at 10uM [%]"
1,Cc1ccc(NC(=O)CCCCCN2C(=O)[C@@H]3Cc4ccccc4CN3C2=O)c(C)c1,2.68
2,COC(=O)c1sccc1NC(=O)c1ccccc1F,15.3
3,CCOc1ncccc1C(=O)N1CCN(c2cc(Cl)ccc2C)CC1,-4.75
4,Cc1ccc(CN2CCN(Cc3cccn3-c3nccs3)CC2CCO)cc1 (stereo not drawn),-77.3
5,FC(F)(F)c1cccc(CN2CCCCCC2)c1,2.33
6,O=C(CN1N=C(c2ccccc2)CCC1=O)NCCCN1CCc2ccccc2C1,-49.6
7,C=CCN(CC(=O)NCc1ccc(F)cc1)C(=O)c1csnn1,-18.2
8,O=C1c2ccccc2C2NC(=O)C3(CCCCC3)N12 (stereo not drawn),7.54
9,Cc1cc(=O)[nH]c(COc2ccccc2)n1,17.2
10,Cn1c(SCC(=O)N2CCOCC2)nc2c(c1=O)SCC2,15.8
11,CCc1cccc2c(C(=O)CCl)c[nH]c12,-14.3
12,N#Cc1ccc(N2CCNCC2)c(F)c1,-69
13,O=C(NCC(c1cccnc1)N1CCN(c2ccccc2)CC1)c1ccc2c(c1)OCO2 (stereo not drawn),-26.5
14,N/C(Cc1ccc([N+](=O)[O-])cc1)=N\OC(=O)c1ccccc1F,-35.6
15,CSc1ccc(/C=C/C(=O)c2ccc(NC(C)=O)cc2)cc1,12.6
16,CCc1cccc(NC(=O)C2CCCN2S(=O)(=O)c2ccc3c(c2)n(C)c(=O)c(=O)n3C)c1 (stereo not drawn),-9.62
17,O=C(CSc1nc2c(oc3ccccc32)c(=O)n1CC1CCCO1)NCc1ccccc1 (stereo not drawn),-15.8
18,COc1ccccc1N(CC(=O)Nc1ccc(F)c(F)c1)S(C)(=O)=O,-1.01
19,CCc1ccccc1NC(=O)COc1cccc(-n2cnnn2)c1,-8.5

row,Compound,"hERG current change (%, negative = inhibition) at 10uM [%]"
1,C/C(=N\NC(=S)NCC(C)(C)C)c1cc(F)cc(F)c1O,17.2
2,O=C(Cc1csc(NC(=O)Nc2cccc(Cl)c2)n1)NCc1cccnc1,-53.8
3,O=C(Nc1nnc(-c2ccc(Br)cc2)o1)c1cccc(N2C(=O)CCC2=O)c1,13.4
4,COc1cccc(NC(=O)CN(C)CC(=O)Nc2ccc(C)c([N+](=O)[O-])c2)c1,-15.8
5,COc1ccc(OCC(=O)NCCS(=O)(=O)N2CCN(c3ccc(F)cc3)CC2)cc1,-8.69
6,CS(=O)(=O)Nc1ccccc1C(=O)N1CCOCC1,16.4
7,C=CCNC(=O)c1cc2c(=O)n3cc(C)ccc3nc2nc1NCC1CCCO1 (stereo not drawn),-73
8,CCCn1c(N)c(C(=O)CSc2n[nH]c(-c3ccc(C)cc3)n2)c(=O)[nH]c1=O,22.2
9,Cn1c(=O)[nH]c(=O)c2c1nc(N1CCCC1)n2CCCSc1nnnn1-c1ccccc1,-13.5
10,COc1ccc(-c2cn(CCN)c(-c3ccncc3)n2)cc1,5.87
11,Cc1n[nH]c(C)c1N1C(=O)c2cccc3c(N4CCCCCC4)ccc(c23)C1=O,-21.5
12,Cl.O=C(O)C1CCN(Cc2ccccn2)CC1,16.2
13,N#Cc1ccccc1NC(=O)CN1CCN(Cc2ccccc2)CC1,-60.1
14,O=C(O)C1CCN(C(=O)OCc2ccccc2)CC1,13.8
15,O=C(NCc1ccncc1)c1ccc(NS(=O)(=O)c2cccc([N+](=O)[O-])c2)cc1,19.2
16,Cn1c(N2CCOCC2)nc2c1c(=O)n(Cc1ccc(Cl)cc1)c(=O)n2C,-54.5
17,CSC1=N/C(=C/c2ccc(-n3cncn3)cc2)C(=O)N1,6.6
18,C[C@@H]1CN(C2CCN(Cc3nc(C(c4ccccc4)c4ccccc4)no3)CC2)C[C@H](C)O1,-38.6
19,CC(=O)Nc1cccc(NC(=O)c2cccc(OCc3ccccc3)c2)c1,10.6

row,Compound,"hERG current change (%, negative = inhibition) at 10uM [%]"
1,CCn1ncc(CN2CCN(Cc3ccc(OC)c(C)c3C)C(CCO)C2)c1C (stereo not drawn),-19.9
2,COc1cc(/C=C/C(=O)N2CCN(CC(O)COc3ccccc3)CC2)cc(OC)c1OC.Cl (stereo not drawn),-8.44
3,COc1cc2ccccc2cc1C(=O)N(CCN(C)C)c1nc2ccc(Br)cc2s1.Cl,9.85
4,CCOC(=O)C1=C(c2ccccc2)O/C(=C(/C(=O)OC)C(F)(F)F)S1,-3.45
5,CCCCC(=O)N1CCN(c2nc3ccc(F)cc3s2)CC1,-65.3
6,CCOC(=O)C1(Cc2ccccc2C(F)(F)F)CCN(C(C)CSC)CC1 (stereo not drawn),-48.2
7,O=C(c1nn(Cc2ccccc2)c(=O)c2ccccc12)N1CCc2ccccc2C1,-29
8,Cc1ccccc1C(=O)Nc1cccc(C(=O)N/N=C/c2cc(Cl)cc([N+](=O)[O-])c2O)c1,7.34
9,c1ccc(CN2CCC(Nc3ncnc4sccc34)CC2)cc1,-66.9
10,CC(/C=N/n1c(-c2cc(C)[nH]n2)n[nH]c1=S)=C\c1ccccc1,14.7
11,COc1cc(OC)c(C#N)c(S(=O)(=O)Cc2ccccc2)c1,-3.9
12,Cc1nonc1OCCCNc1ccc([N+](=O)[O-])cc1Cl,9.59
13,CCOC(=O)c1ccc(NC(=S)NC2CCCC2)cc1,-7.86
14,C#CCNC(=O)C1=C[C@@H](c2ccc(C(F)(F)F)cc2)C[C@@H](OCCCCO)O1,-53.8
15,COc1ccc(CN2CCCC(CNC(=O)c3ccc(F)cc3)C2)cc1OC (stereo not drawn),-70.6
16,CCc1ccccc1NC(=O)C1CCN(C(=O)c2cccs2)CC1,-24.3
17,CC1=C(C(=O)N2CCN(C(=O)c3ccco3)CC2)C2(CCC(C)CC2)OC1=O (stereo not drawn),-63.8
18,Cc1cc(C)c(C)c(S(=O)(=O)Nc2ccccc2C(=O)NCCCN2CCOCC2)c1C,-88.5
19,CN(C)C(C)(C)C#CCC(c1ccccc1)c1ccccc1.Cl,-55.9

# From paper PMC4336329 (PLoS ONE, 2015)
